Screening data as filed in PubChem BioAssay.
The list is not random: actives were taken first. Their share in the collection is about 1.8%.
PAD4 FP inh = blocks human protein arginine deiminase 4; recombinant PAD4, RCA probe fluorescence polarization; inhibition, % at 6.36 µM; 330,000 compounds, 0.41% hits; AID 485272;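 active means percent inhibition above a cutoff equal to the mean of all tested compounds plus 3 SD, cut at about 15% in these data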;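 further: 0% = PAD4 with RCA probe and DMSO and 100% = probe without PAD4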
LYPLA1 inh = counter-screen for PME1 inhibitors: inhibitors of human LYPLA1; 320,000 compounds, 0.16% hits; recombinant LYPLA1, FP-Rh probe fluorescence polarization; inhibition, % at 5.9 µM; O75608;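 active means inhibition above the mean of all tested compounds plus 3 SD, set per campaign, cut at about 14% in these data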;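 further: inhibitors block serine hydrolase probe labeling of LYPLA1 so polarization falls; 0% = enzyme with DMSO and 100% = wells lacking LYPLA1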
Target sequence (O75608 whole entry, looked up): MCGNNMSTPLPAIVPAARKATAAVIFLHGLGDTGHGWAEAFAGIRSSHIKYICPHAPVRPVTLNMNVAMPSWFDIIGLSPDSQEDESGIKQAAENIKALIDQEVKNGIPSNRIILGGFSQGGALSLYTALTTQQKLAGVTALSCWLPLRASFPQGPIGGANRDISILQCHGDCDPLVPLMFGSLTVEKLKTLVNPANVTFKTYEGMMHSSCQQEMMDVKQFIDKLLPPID
Fam108B inh = blocks mouse Fam108B hydrolase in RBBP9 counter-screen | 300,000 compounds, 0.33% hits | recombinant Fam108B, FP-Rh probe fluorescence polarization | inhibition, % at 9.51 µM;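 active means inhibition above the screen mean inhibition plus 3 SD, computed separately per campaign, cut at about 18% in these data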;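 further: inhibitors lower polarization as less probe binds the enzyme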
LYPLA2 counter = counter-screen for PME1 inhibitors: inhibitors of human LYPLA2 | AID 2177 | recombinant LYPLA2, FP-Rh probe fluorescence polarization | inhibition, % at 5.9 µM | 320,000 compounds, 0.38% hits | O95372;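 active means inhibition above the screen-wide mean plus 3 SD, limit set per campaign, cut at about 26% in these data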;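 further: 0% = LYPLA2 with DMSO and 100% = wells lacking LYPLA2 enzyme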
GSTO1 inh = blocks human GSTO1 in RBBP9 counter-screen; P78417; recombinant GSTO1, activity-based probe fluorescence polarization; inhibition, % at 5.96 µM; 300,000 compounds, 1.1% hits; AID 1974;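 active means inhibition above the campaign mean inhibition plus 3 SD, cut at about 35% in these data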;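 further: 0% = GSTO1-1 with DMSO and 100% = wells lacking GSTO1-1 enzyme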
Target sequence (P78417 whole entry, looked up): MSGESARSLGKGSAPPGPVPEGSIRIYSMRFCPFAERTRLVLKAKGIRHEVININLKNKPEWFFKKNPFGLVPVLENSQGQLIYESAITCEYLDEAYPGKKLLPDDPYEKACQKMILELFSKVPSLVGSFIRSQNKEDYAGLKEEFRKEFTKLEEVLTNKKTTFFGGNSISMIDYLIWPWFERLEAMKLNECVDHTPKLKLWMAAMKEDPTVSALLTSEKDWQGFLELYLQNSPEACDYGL
PME-1 inh = blocks human protein phosphatase methylesterase 1 | 320,000 compounds, 0.53% hits | recombinant PME-1, FP-Rh probe fluorescence polarization | inhibition, % at 5.9 µM;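 active means inhibition above the campaign mean of all compounds plus 3 SD, cut at about 26% in these data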;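 further: competitive labeling of PME-1 active site by serine hydrolase directed probe; 0% = PME-1 with DMSO and 100% = wells lacking PME-1 enzyme; inhibitors block probe labeling so polarization falls and inhibition rises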
LYPLA2 conf = LYPLA2 (human) inhibition, confirmation counter-screen; shares compounds with LYPLA2 counter; recombinant LYPLA2, FP-Rh probe fluorescence polarization; inhibition, % at 5.9 µM; 1,100 compounds, 72% hits; AID 2232;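 active means mean inhibition across replicates above the hit cutoff set in the primary screen, cut at about 26% in these data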;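 further: blocked labeling of the enzyme by serine hydrolase FP-Rh probe lowers polarization; 0% = enzyme with DMSO and 100% = wells lacking LYPLA2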
LYPLA2 ABPP = inhibitors of human LYPLA2 | shares compounds with LYPLA2 counter | rhLYPLA2 in mouse brain proteome, gel ABPP FP-Rh | inhibition, % at 20 µM | 150 compounds, 30% hits | AID 652029;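 active means inhibition of LYPLA2 enzyme probe labeling above about 50%, limit read from the data; inactive means inhibition below that limit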;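 further: loss of FP-Rh probe labeling of the LYPLA2 gel band measured as band density; 0% = DMSO only control band and 100% = blank gel background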
Starred values were filed as active, the others as inactive; / = no result given.

SMILES	PAD4 FP inh	LYPLA1 inh	Fam108B inh	LYPLA2 counter	GSTO1 inh	PME-1 inh	LYPLA2 conf	others
CCCc1nn(C)c2c1C(c1cccnc1)C(C#N)=C(N)O2 (stereo not drawn)	-6.5	2.2	2.6	28.6*	-3.3	1.6	-0.6
O=C(O)c1cccc(-c2ccc(/C=N/NC(=O)c3cccnc3)o2)c1	0.7	0.1	1.9	9.1	-0.7	-2.6	/
Cc1ccc(C)c(S(=O)(=O)NCc2ccc(C(=O)N3CCC(Cc4ccccc4)CC3)cc2)c1	0.8	-2.0	-2.3	45.3*	-6.4	-1.5	47.3*
CCN1CCc2c(sc(NC(=O)c3ccc(C(=O)c4ccccc4)cc3)c2C(N)=O)C1	-5.2	-1.9	1.2	26.3*	-34.9	0.5	24.9
COCCOC(=O)c1c(C)oc2ccc(OC(=O)c3c(OC)cccc3OC)cc12	10.8	-2.1	-0.3	-3.4	-3.3	-3.0	/
Cc1ccc(Cl)cc1N1CCN(S(=O)(=O)c2cn(C)cn2)CC1	-5.7	1.8	-2.0	-1.1	-6.0	-4.6	/
O=C(c1ccc(CNc2c(N3CCOCC3)c(=O)c2=O)cc1)N1CC=C(c2ccccc2)CC1	-3.8	6.3	-0.3	44.2*	0.8	6.0	40.6*
CC(C)C[C@@H](CC#N)N1CCN(Cc2ccccc2)CCC1=O	-0.4	4.7	6.1	6.8	-0.6	-0.9	/
C#CCOCCOCCOCCNc1nc(N2CCN(C(=O)CCCCCCCCCCNC(=O)Cn3cc(C[C@@H](C)O)nn3)CC2)nc(N2CCN(C(=O)CCCCCCCCCCNC(=O)[C@@H]([C@H](C)CC)n3cc(CCCCCN)nn3)CC2)n1	0.0	0.2	-2.5	30.5*	3.6	-0.1	28.0*
Cc1ccc(S(=O)(=O)N2CCN(C(=O)CN3C(=O)c4ccccc4C3=O)CC2)c(C)c1	0.8	-2.1	/	-0.1	/	18.9	/
O=[N+]([O-])c1cccc(N/N=C/c2cc([N+](=O)[O-])ccc2O)c1	0.8	1.8	0.7	-4.6	13.9	4.8	/
O=C1c2ccc(Oc3ccc4c(c3)C(=O)N(CCCCO)C4=O)cc2C(=O)N1CCCCO	-4.7	1.0	-6.7	29.4*	-1.0	-4.8	34.8*
CCC(=O)c1ccc(N2CCN(C(=O)c3ccc(Br)cc3)CC2)c(F)c1	-5.6	3.4	-1.9	29.6*	-6.6	2.3	47.5*
Cc1ccc(NC(=O)Nc2cccs2)cc1	-0.5	2.9	9.2	4.5	-0.6	18.2	/
NC(=O)C1CCN(c2oc(-c3cccs3)nc2S(=O)(=O)c2ccc(Br)cc2)CC1	1.6	/	/	/	/	/	/
COc1cccc(N2CCN(S(=O)(=O)c3ccc4c(c3)N(C(C)=O)CCO4)CC2)c1	-0.5	-0.9	-0.1	2.7	-3.2	0.4	/
Cc1ncc([N+](=O)[O-])n1CC(=O)Nc1ccc(F)c(F)c1	-6.1	1.4	2.0	66.6*	0.2	-6.2	59.8*	LYPLA2 ABPP=44.0
O=S(=O)(c1cnc[nH]1)N1CCN(C(c2ccc(F)cc2)c2ccc(F)cc2)CC1	-4.0	0.7	1.0	2.5	-1.0	4.7	/
Cc1cccc(-n2c(CNC(=O)c3ccc(S(=O)(=O)N4CCCCC4)cc3)n[nH]c2=S)c1	-1.6	0.3	1.2	78.7*	7.1	5.4	4.8
O=c1[nH]cnc2cc(-c3ccc(Br)cc3)sc12	-4.8	-10.0	-19.4	-12.1	14.7	-20.9	/
COc1ccc(N/C=C(\C#N)c2ccc(OCCCF)cc2)cc1	2.7	6.5	3.3	73.1*	5.6	5.7	61.1*	LYPLA2 ABPP=37.0
O=C(C1CCN(S(=O)(=O)c2cccnc2)CC1)N1CCN(c2ccc(Cl)cc2)CC1	0.2	3.3	1.2	38.0*	6.0	5.4	41.8*
O=c1oc2ccccc2c(O)c1CN1CCCCC1	-2.1	-2.1	-0.7	-4.3	-68.6	-1.4	/
O=C(COC(=O)CCC(=O)c1cccs1)NC(=O)c1ccc(OC(F)F)cc1	1.4	4.1	-4.3	8.5	-13.8	1.6	/
O=C(c1ncn(Cc2ccccc2)c1C(=O)N1CCc2ccccc2C1)N1CCc2ccccc2C1	-21.6	-1.6	/	-7.9	/	-4.9	/
